# Screening results: PubChem, National Center for Advancing Translational Sciences (NCATS)
# Shown are actives, neighbours in structure and some others; about 6.8% of the full set was active somewhere.
# MCF10A rereplic: inducers of DNA re-replication in MCF 10A breast cells; MCF 10A DNA re-replication, Hoechst nuclear intensity, 48 h; Potency, µM (doses to about 46.1 µM), hits mostly activators; hit rate 2.9% among 350,000; also: nearly all actives have a fitted effect of over 50% in size
# PTAP TSG101 blk: blocks PTAP/TSG101 interaction to inhibit HIV-1 budding; 340,000 tested, under 10 active; Fluorescence polarization, FITC-PTAP peptide / Tsg101 binding; Potency, µM (titrated, usually from 115 µM), usual class: inhibitors; AID 493005; Q99816; active = well fitted inhibition curve with a large enough effect in the main read-out, with a control signal flat, not every such curve was filed as active; inconclusive = small, poorly fitted or top-dose-only effect, or effect the other way, or a change in a side signal; inactive = no such curve, though single readings can be large or run the other way
# Target sequence (Q99816 whole entry, looked up): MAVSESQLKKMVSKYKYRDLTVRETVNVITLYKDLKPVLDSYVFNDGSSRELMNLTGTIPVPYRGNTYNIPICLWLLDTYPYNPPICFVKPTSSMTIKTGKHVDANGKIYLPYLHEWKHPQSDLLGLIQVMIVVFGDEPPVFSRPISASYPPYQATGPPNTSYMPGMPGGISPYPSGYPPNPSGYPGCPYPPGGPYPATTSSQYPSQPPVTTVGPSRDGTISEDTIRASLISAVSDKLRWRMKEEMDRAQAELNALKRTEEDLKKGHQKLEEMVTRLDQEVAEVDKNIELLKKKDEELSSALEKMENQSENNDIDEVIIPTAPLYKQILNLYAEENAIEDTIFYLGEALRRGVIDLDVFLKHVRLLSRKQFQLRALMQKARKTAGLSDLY
#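 Fluorescence polarization binding of Tsg101 binding domain (10 uM final) to FITC-labeled PTAP peptide (50 nM final) in HEPES pH 7.5 buffer with NaCl, Tween 20, EDTA, TCEP. Compounds added before peptide; binding 20 min at RT.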
# KB-V1 cytotox: kills drug-selected multidrug resistant KB-V1 cells | KB-V1 MDR cells viability, CellTiter-Glo, 72 h | Potency, µM (highest dose often 46.1 µM), actives largely listed as cytotoxic | hit rate 3.4% among 400,000 | AID 1347076; also: nearly all actives have a fitted effect of over 60% in size
#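 KB-V1, DMEM (no phenol red) + 10% FBS; cpd pin-transferred, titration series; 72 h, 37 degrees C; CellTiter-Glo, luminescence. Data normalized, curve-fit.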
# PINK1 modulator: modulators of PINK1 expression | Potency, µM (series often up to 76.6 µM), actives largely listed as activators | hit rate 0.2% among 410,000 | PINK1 immunofluorescence, high-content cytometry, 24 h | AID 624263; active = well fitted activation curve with a large enough effect; inconclusive = small, poorly fitted or top-dose-only effect; cell line not stated here; also: nearly all actives have a fitted effect of over 65% in size
#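 Stable cell line treated 24 h with compounds at 5 concentrations (CCCP controls), then fixed and immunostained for PINK1 plus nuclear and cell stains; PINK1 immunofluorescence quantified by laser-scanning microplate cytometry.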
# SW480 rereplic: DNA re-replication induction in SW480 cells. Potency, µM (series often up to 46.1 µM), actives largely listed as activators. hit rate 1.8% among 340,000. AID 624297. SW480 DNA re-replication, Hoechst DNA content imaging, 48 h; also: nearly all actives have a fitted effect of over 55% in size
#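 Quantitative HTS format with DMSO vehicle controls; 48 hr drug incubation at 37 C, then 40 min Hoechst staining and scanning imager measurement at 405 nm excitation.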
# KB-3-1 cytotox: kills parental KB-3-1 adenocarcinoma cells | KB-3-1 viability, CellTiter-Glo ATP luminescence, 72 h | Potency, µM (top dose mostly 46.1 µM), hits mostly cytotoxic | hit rate 1.4% among 400,000 | AID 1347075; also: nearly all actives have a fitted effect of over 60% in size
#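 72 h, 37 °C compound treatment of KB-3-1 parental cells; CellTiter-Glo added, 10 min, luminescence read. Data corrected against DMSO-only plates and normalized before curve fitting.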
# A number is an active result; . = inactive; ? = inconclusive; / = no result shown; [ ] = remark or other dose. Unless noted, calls follow the shape of the dose curve; as a rule, active = well fitted curve in the direction sought with a large enough effect; inconclusive = small, poorly fitted or top-dose-only effect, or another doubt; inactive = no such curve, though single readings can be large; an effect the other way counts as inactive or inconclusive.
SMILES,MCF10A rereplic,PTAP TSG101 blk,KB-V1 cytotox,PINK1 modulator,SW480 rereplic,KB-3-1 cytotox
Cc1ccc(-n2cc(CNCCn3nc(C)cc3C)c(-c3ccc(F)cc3)n2)cc1,?,.,.,.,18µM,.
CCc1ccc(NC(=O)C2(c3cccs3)CCOCC2)cc1,/,/,.,.,/,.
COc1ccc(C)cc1S(=O)(=O)Nc1cc2c3c(c1)CC(=O)N3CCC2,.,.,.,.,.,?
Cc1cc(C)c(S(=O)(=O)N2CCCCC2CCNC(=O)C(=O)NCc2ccco2)c(C)c1 (stereo not drawn),?,.,?,.,?,?
Cc1ccc(C(C)C)c(OCCCN(C)Cc2ccccc2)c1,23.1µM,.,11.6µM,.,?,.
COc1ccc(C)cc1N1C(=N)/C(=C2/Nc3ccccc3S2)C(c2ccccc2)C1=O (stereo not drawn),23.1µM,.,20.6µM,.,?,?
Cc1nonc1NC(=O)CSc1nc(C2CCCCC2)nc2ccccc12,?,.,.,.,8.2µM,.
Cc1csc(NC(=O)CSc2nnc(-c3ccoc3C)o2)n1,.,.,.,.,.,.
COC(=O)c1ccc(-n2c(C)cc(C(=O)CCl)c2C)cc1,11.6µM,.,.,.,?,?
COc1cccc(C(=O)c2cn(CC(=O)Nc3cccc(C)c3C)c3nc(C)ccc3c2=O)c1,/,/,.,.,/,.
COC(=O)c1[nH]c2c(c1C)C(=O)CC(c1cc(OC)ccc1OC)C2 (stereo not drawn),8.2µM,.,5.2µM,.,?,3.7µM
COC(=O)c1nnn(CC(=O)Nc2c(C)cccc2C)c1N,/,/,?,.,/,.
O=C(c1[nH]c(C(F)(F)F)nc1-c1ccccc1)N1CCc2c([nH]c3ccccc23)C1,/,/,.,.,/,5.8µM
CC1(C)C2CCC1(CS(=O)(=O)Nc1ccc(S(=O)(=O)N3CCCC3)cc1)C(=O)C2 (stereo not drawn),.,.,.,.,.,.
Cc1ccc(S(=O)(=O)Nc2ccc(N(C)C)cc2)cc1,.,.,.,.,.,?
COc1cc(/C=C/C(=O)OCC(=O)NCc2ccc(F)cc2)ccc1O,14.6µM,.,16.4µM,.,8.2µM,?
O=C(c1ccccc1)C1CN(Cc2ccccc2)CCC1(O)c1ccccc1 (stereo not drawn),?,.,.,.,?,.
Cc1ccccc1N1C(=O)CC(Sc2nnc(-c3ccccc3)o2)C1=O (stereo not drawn),?,.,.,.,16.4µM,.
COc1ccc(NC(=O)CSc2nc3c(oc4ccccc43)c(=O)n2-c2ccccc2)cc1OC,/,/,.,.,/,.
O=C(Nc1nc(-c2ccccn2)cs1)c1ccc([N+](=O)[O-])o1,2.3µM,.,.,.,?,?
CCCCn1c(NC(C)=O)c(C#N)c2nc3ccccc3nc21,?,.,.,.,.,.
CCCCC(=O)/C=C/n1c(=S)oc2ccccc21,2.9µM,.,?,.,6.5µM,?
O=C(O)c1ccc(NC2=C(N3CCOCC3)C(=O)c3ccccc3C2=O)cc1,.,.,.,.,/,.
O=C(Nc1nnc(Cc2ccccc2)s1)C1CCN(C(=O)c2cccs2)CC1,/,/,.,.,/,.
COc1ccc2[nH]c3c(N4CCc5ccccc5C4)ncnc3c2c1,3.66µM,.,2.59µM,.,?,2.59µM
SMILES,MCF10A rereplic,PTAP TSG101 blk,KB-V1 cytotox,PINK1 modulator,SW480 rereplic,KB-3-1 cytotox
Cc1ccc(NC(=O)C2CCN(C(=O)c3cnn(-c4ccccc4)c3-n3cccc3)CC2)cc1,/,/,.,.,/,?
CCOC(=O)N1CCN(C(=O)CCSc2ccc(Cl)cc2)CC1,.,.,23µM,.,.,.
Cc1cccc(-c2noc(CN(C(=O)c3c(-c4ccccc4Cl)noc3C)C(C)C)n2)c1,?,.,?,.,.,?
CCCNC(=O)c1nnsc1S(=O)(=O)c1ccc(Cl)cc1,2.3µM,.,23µM,.,7.3µM,?
COc1ccc(NC(=O)N2CC3(CCN(C(=O)c4cc(C(F)(F)F)cc(C(F)(F)F)c4)CC3)C2)cc1,/,/,/,.,/,/
CCOc1ccc2[nH]c(=O)c(CN(CCc3ccccc3)C(=O)N3CCOCC3)cc2c1,.,.,15µM,.,.,.
CCOc1ccccc1NC(=O)c1cc(=O)c2ccc(C)cc2o1,/,/,.,.,/,.
O=C(Nc1ccc(Cc2ccncc2)cc1)C1CCC(N2C(=O)C3CC=CCC3C2=O)CC1 (stereo not drawn),.,.,14.6µM,/,.,.
CCN(CC)c1ccc(NC(=O)CSc2nc(C3CC3)nc3ccccc23)cc1C,6.5µM,.,6.5µM,.,8.2µM,4.6µM
CCN1C(=O)CS/C1=N\S(=O)(=O)c1ccc(Cl)cc1,.,.,.,.,.,.
CC(C)[N+](C)(C)CC(O)COc1cccc2ccccc12 (stereo not drawn),.,/,/,/,.,/
O=C(CCn1nc(-c2ccccc2)c2ccccc2c1=O)NN1CCOCC1,.,.,.,.,.,?
CC(C)(C)NC(=O)C(c1ccco1)N(Cc1ccc(F)cc1)C(=O)c1snc(C(N)=O)c1N (stereo not drawn),.,/,18µM,.,.,.
O=C(NC(=S)Nc1ccc(S(=O)(=O)N2CCCCCC2)cc1)c1cccs1,.,.,.,.,.,.
Cc1ccc(-c2nn3c(C)nnc3s2)cc1N,.,.,?,.,.,?
CC(=O)c1ccc(NC2=C(N3CCOCC3)C(=O)c3ccccc3C2=O)cc1,.,.,26µM,?,.,.
O=S(=O)(c1ccc(F)cc1)n1ccc(-c2cccc(OCc3c(F)cccc3Cl)c2)n1,.,.,21µM,.,.,?
Cc1cc(NC2=CC(=O)C(=O)c3ccccc32)no1,13µM,.,18.4µM,.,?,?
COc1ccccc1NC(=O)C(=O)/C=C(\O)c1ccccc1,.,.,18µM,.,.,.
COc1ccc(OCCOc2ccc(S(=O)(=O)N3CCCC3)cc2[N+](=O)[O-])cc1,.,.,14.6µM,.,.,?
Cc1ccc(S(=O)(=O)N(CCC(=O)NCC(c2ccccc2)N(C)C)c2ccccc2)cc1 (stereo not drawn),.,.,10µM,.,.,.
O=C(C1CCCCC1)N1CCOc2ccc(CN3CCN(Cc4ccccn4)CC3)cc2C1,/,/,/,.,/,/
CC1CC1c1ccc(/C=C(\C#N)C(=O)Nc2ccc(Cl)cc2)o1 (stereo not drawn),.,.,?,.,.,?
CN(C)CCn1c2c(c(SCC(=O)Nc3cccc4ccccc34)nc1=O)CCCC2,.,.,.,.,0.58µM,.
O=S(=O)(NCCNc1ncc(C(F)(F)F)cc1Cl)C(F)(F)F,?,.,?,40µM,.,?
